Screens from PubChem.
ST2 IL33 inh: blocks human ST2 binding to IL-33; Q01638; AlphaLISA ST2-Fc/biotin-IL-33 interaction, 1 h; inhibition, % for hits at 17 µM; 78,000 tested, 2.3% active; AID 1259354; in the data active = inhibition above about 30%
Target sequence (Q01638 whole entry, looked up): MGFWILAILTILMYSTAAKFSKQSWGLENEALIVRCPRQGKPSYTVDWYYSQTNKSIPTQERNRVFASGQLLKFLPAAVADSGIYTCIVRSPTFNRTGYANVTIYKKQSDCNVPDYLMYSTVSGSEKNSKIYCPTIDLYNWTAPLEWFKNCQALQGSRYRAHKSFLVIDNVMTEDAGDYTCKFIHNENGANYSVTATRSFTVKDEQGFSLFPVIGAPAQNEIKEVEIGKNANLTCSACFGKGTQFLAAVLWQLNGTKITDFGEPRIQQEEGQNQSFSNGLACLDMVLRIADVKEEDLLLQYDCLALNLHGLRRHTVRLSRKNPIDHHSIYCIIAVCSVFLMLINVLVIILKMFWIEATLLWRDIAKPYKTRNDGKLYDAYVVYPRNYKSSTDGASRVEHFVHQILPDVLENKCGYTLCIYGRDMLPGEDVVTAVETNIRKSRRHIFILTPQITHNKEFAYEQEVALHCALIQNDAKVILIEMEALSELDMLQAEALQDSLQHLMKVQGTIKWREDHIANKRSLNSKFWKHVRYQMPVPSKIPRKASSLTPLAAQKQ
* hit, by the source's call; i = inactive; ! = not active in a repeat. This excerpt belongs to a sample that is enriched for hits.

SMILES | ST2 IL33 inh
COc1ccc2oc(=Nc3ccccc3OC)c(C(N)=O)cc2c1 | i
COc1cc(NC(=O)c2noc3c2CC(C(C)(C)C)CC3)c(OC)cc1Cl (stereo not drawn) | i
O=C(CCCn1c(=O)[nH]c2ccsc2c1=O)N1CCN(c2ccc(F)cc2)CC1 | i
COc1ccc(Nc2cc(C)nc(N3CCN(S(=O)(=O)c4ccc(C)cc4C)CC3)n2)cc1 | i
Cn1c(=O)c2c(nc(SCC(=O)O)n2Cc2cc3c(cc2Cl)OCO3)n(C)c1=O | 37%*
Cc1ccoc1C(=O)N1CCCC(O)(CN(C)C)CC1 (stereo not drawn) | i
Cc1ccc2[nH]c3c(c2c1)CCC1C3=NNC1c1ccco1 (stereo not drawn) | 37%*
CN1CCCN(Cc2cccc(F)c2)CC1 | i
CCSc1nc(CC(=O)NCc2cc(CC)no2)cs1 | i
O=C(c1ccc2oc(CCc3ccccc3)nc2c1)N1CCCC1c1ccccn1 (stereo not drawn) | i
C[C@H]1Cc2ccccc2C(=O)N1 | i
CC(C)c1ccc(NS(=O)(=O)c2ccc(Cl)s2)cc1 | i
Cc1c(C(c2ccccc2)c2c(C)n(C)n(-c3ccccc3)c2=O)c(=O)n(-c2ccccc2)n1C | i
CCC(NS(=O)(=O)c1ccc(Cl)cc1)C(=O)O (stereo not drawn) | i
COCCN1CCCC2(CCN(Cc3cnc(-c4cccc5ccccc45)nc3)C2)C1 (stereo not drawn) | i
CC(=O)NC(c1ccc(Cl)cc1Cl)c1ccc2cccnc2c1O (stereo not drawn) | i
N#Cc1cc2[nH]c3ccccc3c2n(-c2ccc([N+](=O)[O-])cc2)c1=N | 34%*!
CCCN1CCN(C(=O)c2sc3nc(C)nc(N4CCN(c5ccccn5)CC4)c3c2C)CC1 | i
COc1ccccc1N1CCN(Cc2cc([N+](=O)[O-])c(O)c3ncccc23)CC1 | 34%*
Cc1[nH]nc2c1C(c1cccnc1)C(C#N)=C(N)O2 (stereo not drawn) | i
COc1ccc(C(=O)NN2C(=O)C3C4C=CC(C4)C3C2=O)cc1 (stereo not drawn) | i
O=C(CNS(=O)(=O)c1cccs1)NCc1cccnc1 | 79%*
COCCNC(=O)c1cc2cc3ccc(C)cc3nc2s1 | i
O=C1C(=Cc2cccn2-c2ccc(Cl)cc2)C(=O)c2ccccc21 | i
COc1ccccc1N1CCN(Cc2ccc(C(=O)O)cc2)CC1 | i
SMILES | ST2 IL33 inh
Cc1cc(C)c(N2CCC(=O)N2)c(C)c1 | 33%*
COc1ccc(NS(=O)(=O)c2ccccc2)cc1 | i
C=CCOc1ccc(/C=C2/C(=O)N(c3ccc(Cl)c(Cl)c3)N=C2C)cc1OC | i
COc1cc([N+](=O)[O-])ccc1N1CCCC1 | 38%*
COc1cc(C=O)cc(C=O)c1O | i
CCC(=O)N1CCc2cc(Br)cc(S(=O)(=O)Nc3ccc(Cl)cc3)c21 | i
O=C1c2cccc([N+](=O)[O-])c2C(=O)N1c1nc(-c2ccccc2)cs1 | i
Cc1ccccc1-n1nc2c(c1NC(=O)C(C)C)CSC2 | i
Cc1nn(Cc2ccccc2)c2c1C(c1ccc(C#CCO)s1)CC(=O)N2 (stereo not drawn) | i
CC1(C(=O)Nc2ccc3c(c2)OC2(CCCCC2)O3)CC1(Cl)Cl (stereo not drawn) | i
CS(=O)(=O)N1CCN(C(=O)COc2ccc(Cl)cc2)CC1 | i
CC1(C)CC(=O)C2=C(C1)NC1=C(C(=O)CC(C)(C)C1)C2c1ccccc1 | i
COc1ccc2oc(=Nc3ccc(C#N)cc3)c(C(=O)Nc3ccccc3)cc2c1 | i
OCCCn1cnc(-c2ccccc2)c1-c1ccc2occc2c1 | i
Cc1ccccc1-n1c(N)c(C#N)c2nc3ccccc3nc21 | 30%*
CC12COC3(C(=O)Nc4cccc(Cl)c4)CC1CCC32C (stereo not drawn) | i
CCn1cncc1CNC(=O)c1sc(C)nc1-c1ccccc1 | i
CSCCC(=O)N1CCCC(CNC(=O)c2ccc(F)cc2)C1 (stereo not drawn) | i
COc1cc(/C=C2\SC(c3ccc(C)cc3)=NC2=O)ccc1O | 62%*
O=C(O)c1ccc(S(=O)(=O)c2ccc3c(c2)C(=O)N(c2nccs2)C3=O)cc1 | i
Cc1cc(N2CCN(c3cc(N4CCN(CCO)CC4)ccc3[N+](=O)[O-])CC2)c2ccccc2n1 | i
CC(=O)NCC1CCC2(CCN(c3nccc(-c4ccc(C)nc4C)n3)CC2)O1 (stereo not drawn) | i
Cc1ccc(C)c(-c2csc(NC(=O)c3cc(C)oc3C)c2C(N)=O)c1 | i
CN(C)c1ccc(C(=O)N[C@H]2C[C@@H](c3nc(-c4ccccn4)no3)N(C)C2)cc1 | i
COc1ccc(S(=O)(=O)Nc2ccc(NC(C)=O)cc2)cc1 | i
SMILES | ST2 IL33 inh
COc1ccc(Nc2c(-c3ccco3)nc3ccc(Br)cn23)cc1 | i
CCN(CC)c1ccc(C2C3=C(CC(C)(C)CC3=O)Nc3nc(SC)[nH]c(=O)c32)cc1 (stereo not drawn) | i
O=C(Nc1cc(Cl)cc(Cl)c1)c1ccc([N+](=O)[O-])cc1 | i
O=[N+]([O-])c1ccc2nc(CSc3nc4ccccc4o3)[nH]c2c1 | i
COC(=O)C1C(=O)C2=C(CC1C)NC(C)=C(C(=O)OCCOC(C)C)C2c1ccc(F)cc1 (stereo not drawn) | i
Cc1nn(-c2ccccc2)c2c1C(c1ccc([N+](=O)[O-])o1)C(C#N)=C(N)O2 (stereo not drawn) | 39%*
N#Cc1c(NC(=O)c2noc3c2CCCCC3)sc2c1CCCC2 | i
